Compound activity: PubChem, Broad Institute
Many of the other results were omitted from the sample, so hits are more common in it than they were.
BL2 CD40 inh = CD40 pathway inhibition in BL2 cells | BL2 NF-kB luciferase reporter, CD40L-induced, 4 h | inhibition, % at 10 µM | 83,000 compounds, 0.94% hits;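 active means mean inhibition of at least 50% with a set share of replicates also reaching that level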
Large screens that a line does not name were inactive; ! = a repeat was not active; [ ] = remark or other dose.

C[C@@H]1CCCCO[C@H](CN(C)Cc2ccc(C(F)(F)F)cc2)[C@@H](C)CN([C@@H](C)CO)C(=O)c2cc(NC(=O)Nc3cccc4ccccc34)ccc2O1	BL2 CD40 inh 51[25 µM]
O=C(CCN1CCCCC1)NCC[C@@H]1CC[C@@H](NC(=O)C2CCCCC2)[C@@H](CO)O1	none
COc1ccc(CN(CCC(c2ccccc2)C2CCOC(C)(C)C2)C(C)=O)cc1 (stereo not drawn)	none
C[C@H](CO)N1C[C@H](C)[C@H](CN(C)C(=O)Nc2ccc3c(c2)OCO3)OCCCC[C@H](C)Oc2ccc(NS(=O)(=O)c3cccs3)cc2C1=O	none
O=C1C(=Cc2ccccc2[N+](=O)[O-])Cc2ccccc21	BL2 CD40 inh 49.5
CS(=O)(=O)Nc1ccc2c(c1)[C@@H]1C[C@H](CC(=O)NCc3cc(F)ccc3F)O[C@H](CO)[C@@H]1O2	none
C[C@@H]1CN([C@H](C)CO)C(=O)c2cc(NC(=O)Nc3cccc4ccccc34)ccc2O[C@@H](C)CCCCO[C@H]1CN(C)Cc1ccc(C(F)(F)F)cc1	BL2 CD40 inh 49[25 µM]
Cc1noc(C)c1S(=O)(=O)Nc1ccc2c(c1)CC(=O)N([C@@H](C)CO)C[C@@H](C)[C@@H](CN(C)Cc1ccc(Oc3ccccc3)cc1)O2	BL2 CD40 inh 74[25 µM]
C/C=C/c1ccc([C@@H]2[C@H](CO)N3C(=O)CN(S(=O)(=O)c4ccccc4)C[C@@H]23)cc1	none
CN1C(=O)c2cc(NC(=O)c3cnccn3)ccc2OC[C@H]2O[C@H](CC(=O)NCC3CC3)CC[C@@H]21	none
O=C(Nc1cc(F)ccc1F)N1CC(=O)N2[C@H](CO)[C@H](c3ccc(C#CC4CCCC4)cc3)[C@H]2C1	none
CO[C@@H]1CC[C@@H]2CCOc3c(C#N)cccc3C(=O)N(C)C[C@@H](c3ccccc3)CC(=O)N(C)C[C@@H]1O2	none
CO[C@H]1CC[C@H]2CCOc3ccc(C#N)cc3C(=O)N(C)CC3(CCCCC3)CC(=O)N(C)C[C@H]1O2	none
CCCC(=O)N1CC2(CCN(S(=O)(=O)CC)CC2)c2c(n(C)c3cc(OC)ccc23)[C@H]1CO	none
Cc1cc(C(=O)COC(=O)CNC(=O)c2ccccc2)c(C)n1CC1CCCO1 (stereo not drawn)	BL2 CD40 inh 57.9
N#CC1(NC(=O)COC(=O)c2cc([N+](=O)[O-])ccc2N2CCCC2)CCCCC1	BL2 CD40 inh 44
COc1ccccc1NC(=O)N1[C@@H]2CNC[C@H]1[C@@H]2c1ccc(-c2ccc(C#N)cc2)cc1	none
O=C(Nc1ccccn1)c1ccc2nc(-c3ccccc3)c(-c3ccccc3)nc2c1	none
C[C@@H]1CN([C@@H](C)CO)C(=O)c2cc(NC(=O)CCN3CCOCC3)ccc2O[C@@H]1CN(C)Cc1ccc(C(F)(F)F)cc1	none
O=C(C[C@@H]1C[C@H]2c3cc(NC(=O)c4ccc5c(c4)OCO5)ccc3O[C@H]2[C@H](CO)O1)NC1CCCCC1	none
O=C(CNC(=O)c1ccc(Br)cc1)N/N=C/c1ccc[nH]1	none
O=C(CCN1CCCCC1)c1ccc2c(c1)OCCO2	none
CC(C)NC(=O)N(C)C[C@@H]1Oc2ccc(NC(=O)Cc3ccccc3)cc2CC(=O)N([C@H](C)CO)C[C@H]1C	none
Cc1cc(C(=O)COC(=O)c2ccc(Br)o2)c(C)n1Cc1ccco1	none
CN1C(=O)c2cc(NC(=O)C3CC3)ccc2OC[C@@H]2O[C@H](CC(=O)NCCc3ccncc3)CC[C@H]21	none
CCCN1[C@@H]2c3ccc(-c4ccccc4)c(=O)n3C[C@@H]2[C@@H](CO)[C@@H]1C(=O)NCCc1cn(C)cn1	none
Cc1ccc(S(=O)(=O)N(C)C[C@H]2OCCCC[C@H](C)Oc3ccc(NS(=O)(=O)c4ccc(Cl)cc4)cc3C(=O)N([C@H](C)CO)C[C@@H]2C)cc1	none
C[C@@H]1CCCCO[C@H](CN(C)S(=O)(=O)c2ccccc2)[C@H](C)CN([C@@H](C)CO)C(=O)c2cc(NS(=O)(=O)c3ccc(Cl)cc3)ccc2O1	none
CC(=O)N1Cc2cc(C(=O)NCc3cccc(F)c3)nc(-c3cccc(C4=CCCC4)c3)c2[C@@H]1CCO	none
O=C(CCN1CCC(c2ccccc2)C1)c1cccs1 (stereo not drawn)	none
O=C(c1ccc(F)cc1)N1C[C@@H]2N[C@H](C1)C2c1ccc(-c2ccccc2F)cc1 (stereo partly drawn)	none
CCCCC#Cc1nc(NC)c2ncn(C3OC(CO)C(O)C3O)c2n1 (stereo not drawn)	none
c1ccc2[nH]c(-c3ccc4c(c3)OCO4)nc2c1	none
O=C(C1CCCC1)N1C[C@H]2[C@@H](c3ccccc31)[C@H](CO)N2C(=O)c1ccccc1F	none
O=C(C1CC1)N1C[C@@H]2N[C@H](C1)C2c1ccc(-c2ccccc2F)cc1 (stereo partly drawn)	BL2 CD40 inh 83!
N#C[C@@H]1[C@@H](c2ccc(C#Cc3ccccc3F)cc2)[C@@H](CO)N1C(=O)C1CC1	none
COc1ccc(CN(CCC(c2ccccc2)c2ccc(OC(C)C)cc2)C(=O)CCl)cc1OC (stereo not drawn)	BL2 CD40 inh 44
COCCn1c(C)cc(C(=O)COC(=O)c2ccc(Cl)c(S(N)(=O)=O)c2)c1C	BL2 CD40 inh 21
CCCn1c(C)cc(C(=O)Cn2nnc3ccccc3c2=O)c1C	none
C[C@H](CO)N1C[C@H](C)[C@@H](CN(C)C(=O)Nc2cccc(C(F)(F)F)c2)OCc2ccccc2-c2c(n(C)c3ccccc23)C1=O	none
C/C=C/c1ccc([C@@H]2[C@@H](CNC(=O)C3CCC3)N(C(=O)NCCC)[C@H]2CO)cc1	none
C[C@@H]1CN([C@@H](C)CO)C(=O)c2c(c3ccccc3n2C)-c2ccccc2CO[C@H]1CN(C)C(=O)Nc1ccccc1C(F)(F)F	BL2 CD40 inh 64[25 µM]
COc1ccccc1S(=O)(=O)N[C@H]1CC[C@@H](CCNC(=O)C2CCCC2)O[C@@H]1CO	none
C[C@@H]1CN([C@H](C)CO)C(=O)c2cc(NS(=O)(=O)c3ccc(F)cc3)ccc2O[C@H]1CN(C)Cc1ccc(C(F)(F)F)cc1	none
C[C@H](CO)N1C[C@H](C)[C@@H](CN(C)Cc2ccc(Oc3ccccc3)cc2)Oc2c(NC(=O)c3ccncc3)cccc2C1=O	none
CC(=O)N1[C@@H]2c3ccc(C4=CCCCC4)c(=O)n3C[C@@H]2[C@@H](CO)[C@@H]1C(=O)Nc1ccccc1	none
C[C@H](CO)N1C[C@H](C)[C@H](CN(C)Cc2cccc(C(=O)O)c2)OCc2ccccc2-c2c(n(C)c3ccccc23)C1=O	none
CCC(=O)N[C@@H]1CC[C@H](CC(=O)NCc2ccccc2F)O[C@H]1CO	none
O=C(N/N=C/c1ccc[nH]1)c1ccc(O)cc1	none
Cc1c(CCOC(=O)c2ccccc2)sc[n+]1Cc1ccccc1	none
COC(=O)C[C@](O)(CCCC(C)(C)O)C(=O)O[C@@H]1C(OC)=C[C@]23CCCN2CCc2cc4c(cc2[C@H]13)OCO4	BL2 CD40 inh 92[25 µM]
O=C(CC(F)(F)F)N1C[C@@H]2[C@H](c3ccccc31)[C@@H](CO)N2C(=O)CN1CCOCC1	none
COc1ccc(CNC(=O)C[C@H]2C=C[C@@H](NC(=O)c3ccc4c(c3)OCO4)[C@@H](CO)O2)cc1	none
CCN(CC)CCn1c2ccccc2c(=O)c2c(O)ccc(O)c21	none
COc1ccc(C[C@H]2CCn3cc(nn3)COC[C@@H](C)NC2=O)cc1	none
O=C(Nc1ccc(C(F)(F)F)cc1)N1C[C@@H]2N[C@H](C1)C2c1ccc(-c2ccccc2)cc1 (stereo partly drawn)	BL2 CD40 inh 70!
Cc1nnc(C)c2c(C)n(/N=C/c3cc(Br)ccc3O)c(C)c12	none
Cc1cccc2sc(N(CCN3CCOCC3)C(=O)CCS(=O)(=O)c3ccccc3)nc12	none
O=S(=O)(c1cccc2cccnc12)N1CCN(c2ccccc2)CC1	none
CCS(=O)(=O)Nc1ccc(NC(C)=O)cc1	none
N#C[C@H]1[C@@H](c2ccccc2C2=CCCC2)[C@@H](CO)N1C(=O)NC1CCCC1	none
CC(=O)N1C2CN(CC(F)(F)F)CC1C2c1ccc(Br)cc1 (stereo not drawn)	none
C=CCOc1ccc2c(c1)CCC1C2CCC2(C)C(O)C(O)CC12 (stereo not drawn)	none
N#Cc1cccc(-c2ccc([C@@H]3[C@@H]4CN(S(=O)(=O)c5ccc(-c6ccccc6)cc5)C[C@H]3N4)cc2)c1	BL2 CD40 inh 60.8
N#Cc1ccc(-c2ccc3c(c2)[C@H]2[C@H](CCN2C(=O)C2CCCC2)[C@@H](CO)N3)cc1	none
CC=Cc1ccc2n(c1=O)C[C@@H]1[C@@H](CO)[C@H](C(=O)NCCc3cn(C)cn3)N(C(=O)C3CC3)[C@H]21 (mixture of isomers)	none
O=C(Cn1ncc(Cl)c(Cl)c1=O)c1ccc2c(c1)OCCO2	BL2 CD40 inh 98
